# Assay outcomes as filed in PubChem.
# Only some compounds are listed: those with a hit (about 9.2% of all), similar ones and a draw of the others.
# Lamin A splicing = LMNA splicing modulation; 0.01% of 200,000 active; HeLa LMNA splicing GFP/RFP minigene ratio, 48 h; Potency, µM (top dose mostly 46.1 µM), without a hit: top-dose ratio change, negative = inhibition, most hits filed as inhibitors; active = well fitted inhibition curve with a large enough effect in the signal ratio, with a control signal flat, not every such curve was filed as active; inconclusive = small, poorly fitted or top-dose-only effect, or effect the other way, or a change in a side signal; the % refers to the signal ratio; note: potency is the fitted concentration of half-maximal effect; % is set by controls: 0 for no effect and ±100 for the full control effect
#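 Read-out is the ratio of GFP to DsRed2 object intensity, acquired by 488 nm laser-scanning cytometry on HeLa lamin A-EGFP minigene reporter cells. Compound incubation 48 hrs at 37 °C in Opti-MEM with 2% FBS; DMSO 0.5% final.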
# KDM4E inh = inhibitors of human JMJD2E histone demethylase; B2RXH2; JMJD2E catalytic domain, FDH-coupled NADH fluorescence (FDH is formaldehyde dehydrogenase); Potency, µM (top dose mostly 57.1 µM), inactives show at the top dose activity change, negative = inhibition, hits mostly inhibitors; 1.6% of 230,000 active; AID 2147;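 note: potency is the fitted concentration of half-maximal effect; 0% = wells with enzyme and -100% = buffer wells without enzyme; nearly all actives have a fitted effect of over 50% in size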
# Target sequence (B2RXH2 1-337 limits assumed): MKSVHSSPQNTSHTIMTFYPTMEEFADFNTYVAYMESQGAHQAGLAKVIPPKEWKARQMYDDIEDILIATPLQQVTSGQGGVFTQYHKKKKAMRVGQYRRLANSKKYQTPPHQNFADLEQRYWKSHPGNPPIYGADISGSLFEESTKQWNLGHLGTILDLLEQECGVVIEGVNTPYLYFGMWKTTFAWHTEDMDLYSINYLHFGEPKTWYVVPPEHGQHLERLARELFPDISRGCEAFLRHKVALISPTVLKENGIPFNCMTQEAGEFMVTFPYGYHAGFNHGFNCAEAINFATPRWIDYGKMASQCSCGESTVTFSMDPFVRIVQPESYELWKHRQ
# HttQ103 aggreg = reduces HttQ103-GFP aggregates in PC12 cells; PC12 HttQ103-GFP aggregates, Acumen cytometry, 40 h; 1.1% of 220,000 active; Potency, µM (top dose mostly 46.1 µM), for the others: top-dose activity change, negative = inhibition, actives largely listed as inhibitors; AID 1688; active = well fitted curve in the direction sought with a large enough effect; inconclusive = small, poorly fitted or top-dose-only effect, or another doubt; inactive = no such curve, though single readings can be large; an effect the other way counts as inactive or inconclusive; note: potency is the fitted concentration of half-maximal effect; % is set by controls: 0 for no effect and ±100 for the full control effect; nearly all actives have a fitted effect of over 60% in size
#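 Using laser scanning cytometry, GFP-positive aggregates were counted after lysis of PC12 cells induced with 100 nM tebufenozide to express HTT exon 1 Q103–GFP. Compounds were tested in titration.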
# ALDH1A1 inh-1 = inhibitors of human aldehyde dehydrogenase 1A1 | AID 1030 | P00352 | Purified ALDH1A1, NADH fluorescence, propionaldehyde substrate | Potency, µM (highest dose often 75.3 µM), inactives show at the highest dose activity, negative = inhibition, actives largely listed as inhibitors | 7.3% of 220,000 active;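 note: potency is the fitted concentration of half-maximal effect; plate controls were no enzyme wells and a reference inhibitor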
# HPGD inh = blocks human HPGD enzyme activity | Potency, µM, for the others: at the highest dose activity change, negative = inhibition, most hits filed as inhibitors | AID 894 | purified HPGD, NADH fluorescence kinetic, PGE2 substrate | P15428 | 4.3% of 150,000 active; note: potency is the fitted concentration of half-maximal effect; % is set by controls: 0 for no effect and ±100 for the full control effect
# Target sequence (P15428 whole entry, looked up): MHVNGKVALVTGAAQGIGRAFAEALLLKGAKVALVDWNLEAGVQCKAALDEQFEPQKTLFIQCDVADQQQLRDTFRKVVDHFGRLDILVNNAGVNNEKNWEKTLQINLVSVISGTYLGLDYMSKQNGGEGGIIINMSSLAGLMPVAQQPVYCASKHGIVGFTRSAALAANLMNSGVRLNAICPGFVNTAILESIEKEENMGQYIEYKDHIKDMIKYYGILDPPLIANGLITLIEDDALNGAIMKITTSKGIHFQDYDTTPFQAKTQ
#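 20 nM HPGD preincubated 15 min at room temperature with compound in 50 mM Tris-HCl pH 8, 0.01% Tween 20. Started with 1 mM NAD+ and 30 uM prostaglandin E2; NADH fluorescence (360/450 nm) read 5 times over 30-s intervals, last minus first.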
# HTT cytoprotect = Huntington cell model cytoprotection by ATP luminescence; AID 1471; 0.14% of 230,000 active; PC12 HTT-Q103 induced, cytoprotection, ATP luminescence, 40 h; Potency, µM (top dose mostly 56.4 µM), without a hit: cytoprotection (ATP increase), actives largely listed as activators; active = well fitted curve in the direction sought with a large enough effect; inconclusive = small, poorly fitted or top-dose-only effect, or another doubt; inactive = no such curve, though single readings can be large; an effect the other way counts as inactive or inconclusive; note: potency is the fitted concentration of half-maximal effect; % of control where 0% means no effect; nearly all actives have a fitted effect of over 45% in size
#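 Huntington model: PC12 line, ecdysone-inducible HTTQ103 exon1–GFP, tebufenozide 100 nM. Test articles in a dose series. Endpoint luminescence from cellular ATP.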
# HPGD inh cf = human HPGD enzyme inhibition, confirmation; shares compounds with HPGD inh; recombinant HPGD, NADH fluorescence, PGE2 substrate; Potency, µM (series often up to 57.1 µM), for inactives: at the top dose activity change, negative = inhibition, hits mostly inhibitors; 90% of 90 active; AID 2429; calls by dose curve
# ALDH1A1 inh-2 = Blocks ALDH1A1 NADH production, follow-up. shares compounds with ALDH1A1 inh-1. 90% of 90 active. Potency, µM (top dose mostly 57.1 µM), for inactives: at the highest dose activity change, negative = inhibition, usual class: inhibitors. purified ALDH1A1, NADH fluorescence, propionaldehyde/NAD+; calls by dose curve
# * = called active by the depositor; ? = inconclusive; · = not tested or not shown; [ ] = remark or other dose. Unless noted, calls come from the whole dose curve; as a rule, active = well fitted inhibition curve with a large enough effect (not every such curve was filed as active); inconclusive = small, poorly fitted or top-dose-only effect, or another doubt; inactive = no such curve, though single readings can be large or run the other way.
SMILES,Lamin A splicing,KDM4E inh,HttQ103 aggreg,ALDH1A1 inh-1,HPGD inh,HTT cytoprotect,HPGD inh cf,others
COc1ccc(OC)c(C(=O)c2ccc(C(=O)N3CCCCC3)cc2)c1,-11%,4%,0%,?,0.25µM*,1%,0.2µM*,
CC(C)OCCCNS(=O)(=O)c1ccc2c(c1)OCCO2,3%,1%,-9%,?,-2%,27%,·,
CN1[C@@H](c2ccccc2)CC(=NO)C[C@H]1c1ccccc1,·,·,·,-4%[13.5 µM],-3%,-2%[10 µM],·,
COc1ccc2[nH]c(=O)c(C(c3nnnn3C(C)(C)C)N(Cc3ccco3)CC3CCCO3)cc2c1 (stereo unspecified),21%,?,24%,?,?,-3%,·,
O=C(Nc1ccccc1)C1=C[C@@H](C2CC2)C[C@@H](OCCCCO)O1,·,3%,2%[9.22 µM],?,·,7%[10 µM],·,
CCOC(=O)N1CCN(Cc2nc3c(c(=O)n(C)c(=O)n3C)n2Cc2cccc3ccccc23)CC1,?,0%,-9%,0.1µM*,-6%,-15%,·,ALDH1A1 inh-2=0.04µM*
Cc1ccc(C)c(S(=O)(=O)Nc2cc(SCC(=O)O)c(O)c3ccccc23)c1,?,12%,-18%,25µM*,0.89µM*,-2%[10 µM],0.4µM*,
O=C(CCc1ccc(Oc2cc([N+](=O)[O-])cc([N+](=O)[O-])c2)cc1)N1CCCCC1,?,8%,?,4.5µM*,0.045µM*,16%[10 µM],0.22µM*,
O=c1c2c([nH]c3ccc(Br)cc13)CCCC2,4%,3%,-11%,-3%,-4%,-18%,·,
Cc1ccc(S(=O)(=O)CCC(=O)Nc2ccc(Br)cc2C)cc1,-7%[46 µM],·,·,·,·,·,·,
O=S(=O)(Nc1cc(Sc2cccc3cccnc23)c(O)c2ccccc12)c1ccccc1,?,28µM*,?,?,1.1µM*,·,0.63µM*,
NCCCC[C@H]1CNC(=O)C(=O)N1CCC12CC3CC(CC(C3)C1)C2,·,0%,4%[9.22 µM],·,·,-12%[10 µM],·,
CC1=NOC(=O)/C1=C\c1ccc(-c2cc(Cl)ccc2Cl)o1,-4%,-8%,-1%,3.5µM*,1.4µM*,6%[10 µM],0.45µM*,
Cc1ccccc1CSc1nc2ccccc2c(=O)[nH]1,18%,-7%,-27%,5%,1.6µM*,15%[10 µM],1µM*,
O=C(CCc1ccc(Oc2cc([N+](=O)[O-])cc([N+](=O)[O-])c2)cc1)Nc1cccc(Cl)c1,?,-6%,-5%,?,-10%,18%[10 µM],-20%,
CC(C)(C)c1ccc(C(=O)NN2C(=O)CSC2=S)cc1,·,5%,-14%[9.22 µM],?,·,-4%[10 µM],·,
Cc1ccc(CN(c2ccc(C(=O)N3CCc4ccccc4C3)cc2)S(C)(=O)=O)cc1,?,7%,-24%,12%,?,-19%,11µM*,
CC1CCCC(C)N1C(=O)c1cc2ncc(CCCl)cn2n1 (stereo unspecified),?,-6%,3%,?,1µM*,·,0.79µM*,
Cc1ccc(C)c(NC(=O)NCc2ccc(Cl)cc2)c1,·,·,·,9%[13.5 µM],2%,-8%[10 µM],·,
O=C(CC(Nc1ccccc1Cl)C(=O)O)c1ccccc1 (stereo unspecified),·,-24%,4%[9.22 µM],0.13µM*,·,-30%,·,ALDH1A1 inh-2=-24%
NC(=O)c1ncc(C(F)(F)F)cc1Cl,12%[46 µM],1%,-5%,0%,·,-6%[10 µM],·,
CCCSC1=NC2(CCN(C(=O)NC3CCCCC3)CC2)N=C1c1ccc(Cl)cc1,8%[46 µM],·,·,·,·,·,·,
S=C(Nc1ccccc1)Nc1nccs1,?,5%,?,?,-30%,-99%[10 µM],·,
CN1CCN(C(=S)c2ccc(Cl)cc2)CC1,-9%,11%,-10%,8%,-7%,9%,·,
O=C(CSc1nc(-c2ccccc2)nn1C(=O)c1ccccc1)Nc1cccc([N+](=O)[O-])c1,19%,-6%,5%,22µM*,1.3µM*,-10%,2.5µM*,
SMILES,Lamin A splicing,KDM4E inh,HttQ103 aggreg,ALDH1A1 inh-1,HPGD inh,HTT cytoprotect,HPGD inh cf,others
CC(=O)N1CCC2(CC1)OC(=O)C(C)=C2C(=O)Nc1cc(C)ccc1C,13%[46 µM],·,·,·,·,·,·,
O=C(Nc1cccnc1)c1ccccc1O,-6%,?,-11%,?,?,-23%,·,
CCOC(=O)N1CCN(Cc2nc3c(c(=O)n(C)c(=O)n3C)n2Cc2cccc(C)c2)CC1,3%,-7%,4%,0.079µM*,-13%,-27%[0.074 µM],·,ALDH1A1 inh-2=0.063µM*
Cc1c(Cl)cccc1NC(CC(=O)c1ccccc1)C(=O)O (stereo unspecified),?,-7%,?,0.32µM*,-16%,·,·,ALDH1A1 inh-2=-21%
FC(F)(F)c1ccccc1-c1cc(N2CCNCC2)ncn1,-8%,-7%,·,-12%,-5%,8%,·,
CCC1CCCCN1C(=O)c1nn2cccnc2c1Cl (stereo unspecified),-2%,3%,8%,3%,-10%,10%[1.9 µM],-15%,
O=C1C(=O)N(Cc2ccc(Cl)c(Cl)c2)c2ccccc21,·,2%,·,0.05µM*,-27%,-52%,·,ALDH1A1 inh-2=0.079µM*
Nc1ccc(C(=O)O)c(O)c1 (tested in a mixture with another compound),·,·,·,·,-24%,-83%,·,
COC(=O)[C@@]1(Cc2ccc(OC)cc2)[C@H]2c3cc(C(=O)N4CCCC4)n(CCc4c[nH]c5ccc(OC)cc45)c3C[C@H]2CN1C(=O)c1ccccc1,·,-19%,·,?,-10%,8%,·,
O=C(C1CCC(Cn2c(=S)[nH]c3ccccc3c2=O)CC1)N1CCOCC1 (stereo unspecified),?,0%,-2%,2%,1.6µM*,2%,2.5µM*,
CC1=NOC(=O)/C1=C/c1ccc(-c2ccc(Cl)cc2)o1,?,?,?,4µM*,1.1µM*,-91%,1.1µM*,
Cc1ccc(S(=O)(=O)NCc2ccc(C(=O)N3CCc4ccccc4C3)cc2)cc1,?,1%,?,?,1.4µM*,-13%[10 µM],2.2µM*,
O=C(Cc1ccc(NC(=O)N2CCCCc3ccccc32)cc1)NCc1cccc(Br)c1,-12%[46 µM],·,·,·,·,·,·,
